# PubChem BioAssay
# Unmarked numbers belong to inactive results. For some assays here: Results with a measured potency or affinity are listed apart. Calls of active or inactive are those of the source. Unless noted, the rule behind the calls is not given here.
# Assays:
# [1] = antimalarial activity against Dd2 strain (AID 2302;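 active = growth inhibition above 50% at the single 2 µM test dose, taken to imply half-maximal potency below 2 µM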;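 note: 0% = DMSO untreated growth and 100% = chloroquine plus artemisinin killed control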); details: P. falciparum Dd2 in RBCs, LDH growth readout, 72 h; at 2 µM; hits give high values
# [2] = human hepatoma cell viability loss – ATP luminescence, cytotoxicity control for P. falciparum antimalarial project, primary screen (AID 2303;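 active = inhibition above 50%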;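 note: 0% = DMSO wells and 100% = digitonin-killed cells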); details: HepG2 viability, 24-48 h, at 10 µM, hits give high values
# [3] = molecular target: L-lactate dehydrogenase (Plasmodium falciparum (isolate CDC / Honduras)) (UniProt Q27743); test: PfLDH activity inhibition – cell lysate, 3D7 strain, counter-screen for P. falciparum growth inhibition project (AID 2304);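 note: 0% = vehicle and 100% = reference inhibitor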; details: P. falciparum 3D7 crude extract, LDH APAD/NBT absorbance; at 2 µM; hits give high values
# [4] = inhibition of 3D7 malaria parasite growth – strain 3D7 (AID 2306);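 note: 0% = DMSO wells and 100% = chloroquine plus artemisinin control wells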; details: P. falciparum 3D7 erythrocytic growth, LDH absorbance, 72 h; at 2 µM; hits give high values
# [5] = molecular target: Calcium-dependent protein kinase 1 (Plasmodium falciparum (isolate 3D7)) (UniProt P62344); test: PfCDPK1 kinase inhibitors, biochemical, TCAMS library (AID 1159585; cut-off not given, nearly all actives have IC50 up to about 0.98 µM;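 note: inhibitors leave more ATP so luminescence rises with inhibition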); details: recombinant PfCDPK1, Kinase-Glo ATP depletion luminescence
# [6] = molecular target: Plasmodium falciparum protein kinase 6 (PK6, PF3D7_1337100) (UniProt Q8IDW1); test: PfPK6 kinase inhibitors, biochemical, TCAMS library (AID 1159586); details: recombinant PfPK6, Kinase-Glo ATP depletion luminescence
# [7] = molecular target: Protein kinase 7 (PK7), Plasmodium falciparum 3D7 (PF3D7_0213400) (UniProt Q7YTF7); test: inhibition of Plasmodium PK7 catalytic activity – biochemical, TCAMS antimalarial set, Kinase-Glo luminescence (AID 1159587); details: recombinant PfPK7, Kinase-Glo ATP depletion luminescence
# [8] = molecular target: Calcium-dependent protein kinase 4 (Plasmodium falciparum (isolate 3D7)) (UniProt Q8IBS5); test: PfCDPK4 kinase inhibitors, biochemical, TCAMS library (AID 1159588; cut-off not given, nearly all actives have IC50 up to about 0.91 µM); details: recombinant PfCDPK4, Kinase-Glo ATP depletion luminescence
# Calcium-dependent protein kinase 4 (Plasmodium falciparum (isolate 3D7)), sequence (Q8IBS5 whole entry, looked up): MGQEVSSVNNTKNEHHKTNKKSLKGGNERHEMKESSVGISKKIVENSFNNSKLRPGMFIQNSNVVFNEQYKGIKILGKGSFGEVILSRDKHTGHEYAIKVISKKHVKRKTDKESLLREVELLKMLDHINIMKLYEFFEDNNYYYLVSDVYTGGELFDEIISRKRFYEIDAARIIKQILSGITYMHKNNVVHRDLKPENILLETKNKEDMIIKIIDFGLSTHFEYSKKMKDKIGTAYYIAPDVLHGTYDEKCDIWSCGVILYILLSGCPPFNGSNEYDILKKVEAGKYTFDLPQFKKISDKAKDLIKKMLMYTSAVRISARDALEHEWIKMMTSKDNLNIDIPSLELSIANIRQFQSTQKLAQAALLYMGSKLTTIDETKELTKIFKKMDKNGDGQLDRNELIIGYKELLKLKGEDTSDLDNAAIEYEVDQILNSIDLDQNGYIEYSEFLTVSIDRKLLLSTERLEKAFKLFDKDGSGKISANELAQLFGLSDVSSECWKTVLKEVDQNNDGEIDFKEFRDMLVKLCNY
# L-lactate dehydrogenase (Plasmodium falciparum (isolate CDC / Honduras)), sequence (Q27743 whole entry, looked up): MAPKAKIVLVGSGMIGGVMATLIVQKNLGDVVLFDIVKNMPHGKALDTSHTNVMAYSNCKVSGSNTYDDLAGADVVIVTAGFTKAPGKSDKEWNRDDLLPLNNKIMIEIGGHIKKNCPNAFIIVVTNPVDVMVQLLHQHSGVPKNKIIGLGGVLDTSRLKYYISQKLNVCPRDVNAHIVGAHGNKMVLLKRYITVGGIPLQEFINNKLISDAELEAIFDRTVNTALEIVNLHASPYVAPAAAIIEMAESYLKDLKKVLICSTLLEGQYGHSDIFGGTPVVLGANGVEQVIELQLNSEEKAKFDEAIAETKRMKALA
# Calcium-dependent protein kinase 1 (Plasmodium falciparum (isolate 3D7)), sequence (P62344 whole entry, looked up): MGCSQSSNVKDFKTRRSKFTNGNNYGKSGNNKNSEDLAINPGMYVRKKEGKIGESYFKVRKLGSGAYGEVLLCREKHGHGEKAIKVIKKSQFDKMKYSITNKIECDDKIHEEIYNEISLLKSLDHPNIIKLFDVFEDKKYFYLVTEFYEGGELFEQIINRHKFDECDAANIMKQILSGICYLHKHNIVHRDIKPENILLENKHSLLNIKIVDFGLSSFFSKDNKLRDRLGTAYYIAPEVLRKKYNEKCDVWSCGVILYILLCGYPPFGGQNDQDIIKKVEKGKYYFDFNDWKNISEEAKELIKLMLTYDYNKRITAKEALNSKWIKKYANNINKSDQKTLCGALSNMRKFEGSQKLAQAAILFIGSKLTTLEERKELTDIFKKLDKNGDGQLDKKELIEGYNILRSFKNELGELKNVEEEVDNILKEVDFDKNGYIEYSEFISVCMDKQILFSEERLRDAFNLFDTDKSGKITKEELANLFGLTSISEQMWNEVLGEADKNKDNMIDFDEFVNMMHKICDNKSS
# Protein kinase 7 (PK7), Plasmodium falciparum 3D7 (PF3D7_0213400), sequence (Q7YTF7 1-343): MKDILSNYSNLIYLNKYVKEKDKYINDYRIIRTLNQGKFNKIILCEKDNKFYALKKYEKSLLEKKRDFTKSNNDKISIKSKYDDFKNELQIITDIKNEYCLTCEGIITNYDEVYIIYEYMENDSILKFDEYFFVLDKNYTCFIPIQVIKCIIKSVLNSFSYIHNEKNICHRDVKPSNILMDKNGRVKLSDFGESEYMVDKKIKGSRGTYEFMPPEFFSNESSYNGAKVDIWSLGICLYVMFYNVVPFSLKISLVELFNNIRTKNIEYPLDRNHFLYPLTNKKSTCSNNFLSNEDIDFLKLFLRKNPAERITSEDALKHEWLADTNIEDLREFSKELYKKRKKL
# Plasmodium falciparum protein kinase 6 (PK6, PF3D7_1337100), sequence (Q8IDW1 1-305): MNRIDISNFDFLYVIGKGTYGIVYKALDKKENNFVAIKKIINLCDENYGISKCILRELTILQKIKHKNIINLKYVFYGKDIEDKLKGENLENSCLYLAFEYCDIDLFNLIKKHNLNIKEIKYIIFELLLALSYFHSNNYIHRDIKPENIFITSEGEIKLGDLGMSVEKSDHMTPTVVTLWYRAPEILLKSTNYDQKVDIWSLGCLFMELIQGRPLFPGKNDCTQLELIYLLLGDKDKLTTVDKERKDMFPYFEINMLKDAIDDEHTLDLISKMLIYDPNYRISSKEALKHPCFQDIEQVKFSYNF
SMILES,growth inhibition [1],inhibition [2],inhibition [3] [%],growth inhibition [4],outcome [5],outcome [6],outcome [7],outcome [8]
CCCCn1c(Sc2ccc(C#N)c([N+](=O)[O-])c2)nnc1-c1ccc(OC)cc1,61% (active),12%,0,93% (active),inactive,inactive,inactive,inactive
CCOC(=O)c1ccc(NC(=O)N[C@@H](Cc2ccc(O)cc2)C(=O)NC2CCN(Cc3ccc4c(c3)OCO4)CC2)cc1,24%,-1%,3,86% (active),inactive,inactive,inactive,inactive
Fc1ccc2nc(-c3cccc(-c4cccc(CN5CCN(c6cnccn6)CC5)c4)c3)[nH]c2c1,35%,17%,-2,93% (active),inactive,inactive,inactive,inactive
CNCCNCc1ccc(-c2ccc(-c3nc4c(C)cccc4[nH]3)s2)cc1,26%,16%,5,97% (active),inactive,inactive,inactive,inactive
CCCCCCN1CCN(Cc2cccc(NC(=O)c3cc4ccccc4o3)c2)CC1,83% (active),20%,3,93% (active),inactive,inactive,inactive,inactive
Cc1[nH]c2ccc(-c3ccc(N(C)C)cc3)cc2c(=O)c1Cl,96% (active),-1%,5,97% (active),inactive,inactive,inactive,inactive
N#Cc1ccc(NC(=O)c2ccc(Cc3ccc4c(c3)CCN(C3CCC3)CC4)cn2)cc1,2%,66% (active),-4,91% (active),inactive,inactive,inactive,inactive
Cc1[nH]c(C)c(-c2ccc(Br)cc2)c(=O)c1Br,95% (active),9%,6,98% (active),inactive,inactive,inactive,inactive
CN(C)CCn1cc(C(=O)c2cc(Cl)ccc2O)cc1-c1nc2ccccc2c(=O)[nH]1,87% (active),16%,-3,99% (active),inactive,inactive,inactive,inactive
Clc1cc(Cl)c2c(c1)C(NCCCNc1nc3ccccc3[nH]1)CCO2 (stereo unspecified),31%,28%,-4,101% (active),inactive,inactive,inactive,inactive
CNc1ccc(CNCc2cccc(-c3ccc(-c4nc5ccccc5[nH]4)cc3)c2)cc1,80% (active),18%,-5,102% (active),inactive,inactive,inactive,inactive
O=C(Nc1cccc(CN2CCCN(Cc3ccc(O)cc3)CC2)c1)c1ccc(-c2ccccc2)cc1,93% (active),33%,-8,100% (active),inactive,inactive,inactive,inactive
CC(=O)N[C@H](C(=O)Nc1cccc(-c2ccc(-c3nc4c(C)cccc4[nH]3)s2)c1)C(C)C,29%,33%,2,93% (active),inactive,inactive,inactive,inactive
CCNc1cc(C(=O)N[C@@H](Cc2ccccc2)[C@H](O)CNC(C)(C)CSCC(C)C)cc(N2CCCC2=O)c1,97% (active),-20%,-7,101% (active),inactive,inactive,inactive,inactive
CCCCCCNC(=O)C1Cc2c([nH]c3cc(Cl)ccc23)C2(CCN(Cc3ccccc3)CC2)N1 (stereo unspecified),56% (active),21%,2,90% (active),inactive,inactive,inactive,inactive
CCCc1ccc(S(=O)(=O)NC2CCN(C(=O)Nc3ccc(I)cc3)CC2)cc1,-8%,8%,-3,97% (active),inactive,inactive,inactive,inactive
O=C(NCCN1CCCC1)c1ccc(-c2cccc(-c3nc4ccc(F)cc4[nH]3)c2)cc1,2%,29%,1,100% (active),inactive,inactive,inactive,inactive
Cc1ccc(O)cc1Nc1ccnc2cc(-c3ccccc3)ccc12,99% (active),45%,-2,100% (active),inactive,inactive,inactive,inactive
O=[N+]([O-])c1ccccc1C=NNc1ccnc2ccc(C(F)(F)F)cc12,36%,6%,-3,100% (active),inactive,inactive,inactive,inactive

SMILES,growth inhibition [1],inhibition [2],inhibition [3] [%],growth inhibition [4],outcome [5],outcome [6],outcome [7],outcome [8]
c1cncc(-c2cccc(CNc3nccc(Nc4ccc(OCCN5CCOCC5)cc4)n3)c2)c1,27%,1%,-2,93% (active),inactive,inactive,inactive,inactive
O=C(O)/C=C/c1cccc(F)c1F,1%,58% (active),-1,96% (active),inactive,inactive,inactive,inactive
COc1ccc(Nc2nccc(NCCNC(=O)c3cc4ccccc4s3)n2)cc1,7%,6%,-1,98% (active),inactive,inactive,inactive,inactive
CC(=O)N(C)c1cccc(C(=O)Nc2ccc(-c3cccc(-c4nc5c(C)cccc5[nH]4)c3)cc2)c1,68% (active),86% (active),-2,97% (active),inactive,inactive,inactive,inactive
COc1ccc2nccc([C@@H](O)CN3CCC(NC(=O)c4cc5c(F)cc(F)cc5[nH]4)CC3)c2c1,98% (active),33%,-1,101% (active),inactive,inactive,inactive,inactive
CCNc1cc(C(=O)N[C@@H](Cc2ccccc2)[C@H](O)CNC2CCC(C(C)(C)C)CC2)cc(N2CCCC2=O)c1 (stereo partly specified),98% (active),38%,-3,98% (active),inactive,inactive,inactive,inactive
OCCN1CCN(C(=S)Nc2ccccc2)CC1,7%,6%,2,97% (active),inactive,inactive,inactive,inactive
CCCCNC(=O)[C@H](CC1CCCCC1)NC(=O)c1ccc(O)c(-c2ccc(OC)cc2)c1,12%,-8%,5,89% (active),inactive,inactive,inactive,inactive
CCCCCCNC(=O)C(N)CCCC(N)C(=O)NCCCCCC (stereo unspecified),-5%,-2%,-2,99% (active),inactive,inactive,inactive,inactive
O=C(C=Cc1ccc(Cl)c(Cl)c1)NCCCCCN1CCC(CCNC(=O)c2sc3ccccc3c2Cl)CC1,6%,27%,-5,88% (active),inactive,inactive,inactive,inactive
O=C(Cc1cnc[nH]1)Nc1cccc(-c2cccc(-c3nc4ccc(C(F)(F)F)cc4[nH]3)c2)c1,101% (active),35%,-3,102% (active),inactive,inactive,inactive,inactive
COc1ccc(CNC(=O)NC2CCN(c3ccnc(Nc4ccc(F)cc4)n3)C2)cc1 (stereo unspecified),78% (active),4%,-2,91% (active),inactive,inactive,inactive,inactive
O=C(Nc1ccc(Cl)c(Cl)c1)N[C@H]1CCN(CCCCCNC(=O)[C@@H]2C[C@H]2c2ccc(Cl)c(Cl)c2)C1,8%,42%,3,93% (active),inactive,inactive,inactive,inactive
CNCCNCc1ccc(-c2cccc(-c3nc4ccc(F)cc4[nH]3)c2)cc1,1%,10%,-1,93% (active),inactive,inactive,inactive,inactive
Cc1cccc2[nH]c(-c3ccc(-c4ccc(NC(=O)Nc5ccsc5)cc4)s3)nc12,88% (active),74% (active),2,100% (active),inactive,inactive,inactive,inactive
c1ccc(-c2cccnn2)cc1,6%,-7%,0,98% (active),inactive,inactive,inactive,inactive
COc1cccc(Nc2nnc(SCC(=O)NNC(=O)c3ccccn3)s2)c1,95% (active),52% (active),-1,99% (active),inactive,inactive,inactive,inactive
CC(NC(=O)c1ccc(O)c(-c2ccc(Cl)c(Cl)c2)c1)C(=O)NCCN1CCOCC1 (stereo unspecified),7%,2%,-3,87% (active),inactive,inactive,inactive,inactive
